Source: PubChem (National Center for Advancing Translational Sciences (NCATS))
Shown are actives, neighbours in structure and some others; about 2.9% of the full set was active somewhere.
DRD3 antagonist: qHTS of D3 Dopamine Receptor Antagonist: qHTS; max response, negative = inhibition, %; AID 652054, 2013; 360,000 compounds, 2.5% hits; D3R cells, DiscoveRx beta-arrestin luminescence, antagonist mode; stronger effect = lower value; in the data active means max response below about -50%; inconclusive means no clear call, values can overlap the other calls; further: on the % scale 0 is the no-effect control and ±100 the full control effect
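Cells plated overnight at 1500 cells/well, then exposed to library compounds with dopamine controls for 90 minutes at 37 degrees C. DiscoveRx reagent added for 30–60 minutes at room temperature; luminescence read, quantitative HTS format.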
D3 ag: qHTS of D3 Dopamine Receptor Agonist: qHTS; D(3) dopamine receptor (Homo sapiens), P35462; D3R DiscoveRx beta-arrestin cells, luminescence, 90 min; max activation, %; 410,000 compounds, 0.58% hits; AID 652048, 2013; in the data active means max activation above about 30%; further: 0% is about no effect
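Agonist mode: compounds and dopamine controls were applied to plated cells for 90 min at 37 degrees C after an overnight attachment at 1500 cells/well. Luminescent read-out followed 30 - 60 minutes at room temperature with DiscoveRx detection reagent.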
B2AR arrestin: qHTS assay of beta-arrestin-biased ligands of beta2-adrenergic receptor. Beta-2 adrenergic receptor (Homo sapiens), P07550. beta-arrestin recruitment to beta2AR, cell-based reporter. Potency, µM (series often up to 46.1 µM), inactives show at the highest dose activation, actives largely listed as activators. 330,000 compounds, 0.02% hits; active means well fitted activation curve with a large enough effect; inconclusive means small, poorly fitted or top-dose-only effect;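 further: potency means the concentration at half of the fitted maximal effect; 0% = DMSO controls and full agonism = EC100 isoproterenol or metaproterenol; nearly all actives have a fitted effect of over 65% in size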
Target sequence (P07550 whole entry, looked up): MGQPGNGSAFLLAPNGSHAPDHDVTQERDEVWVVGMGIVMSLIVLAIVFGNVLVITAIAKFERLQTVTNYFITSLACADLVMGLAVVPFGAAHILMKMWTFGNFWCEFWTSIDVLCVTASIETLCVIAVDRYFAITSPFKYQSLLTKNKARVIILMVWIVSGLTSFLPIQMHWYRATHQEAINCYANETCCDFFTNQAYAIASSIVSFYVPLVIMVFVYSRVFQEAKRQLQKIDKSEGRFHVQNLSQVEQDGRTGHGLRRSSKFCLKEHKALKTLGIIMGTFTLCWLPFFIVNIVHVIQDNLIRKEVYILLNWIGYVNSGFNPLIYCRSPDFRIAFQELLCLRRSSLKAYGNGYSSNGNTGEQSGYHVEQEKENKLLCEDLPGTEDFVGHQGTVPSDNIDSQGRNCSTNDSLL
TSHR antagonist: Antagonists of the Thyroid Stimulating Hormone Receptor: HTS campaign; Thyrotropin receptor (Homo sapiens), P16473; TSHR-expressing cells, TSH-stimulated cAMP HTRF, 2 h; stronger effect = lower value; activity change, negative = inhibition, % at 11.5 µM; 330,000 compounds, 0.2% hits; AID 504810, 2011;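 active means activity change below a set negative limit, meaning inhibition stronger than a set level, cut at about -70% in these data; inconclusive means activity change between two set negative limits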; further: on the % scale 0 is the no-effect control and ±100 the full control effect
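Freshly harvested TSHR cells receive pin-tooled compound, then EC80 TSH at 4nM final. After 2 hours at 37 deg C, antibody in lysis buffer and cAMP-d2 are added; 30 minutes at ambient temperature precede the HTRF read.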
* = called active by the depositor; ? = inconclusive; . = no result given.

SMILES | DRD3 antagonist | D3 ag | B2AR arrestin | TSHR antagonist
CCC1CN(C(=O)N2CCC(C(=O)NCc3cccc(F)c3)CC2)c2cc(C)ccc2O1 (stereo not given) | . | 8 | . | .
Cc1ccc(-n2[nH]c(C)c(/C=N/Nc3ccc([N+](=O)[O-])cc3[N+](=O)[O-])c2=O)cc1 | -56* | -21 | 0% | ?
O=C(CSc1nc2c([nH]c3ccccc32)c(=O)n1-c1ccccc1)NCC1CCCO1 (stereo not given) | -84* | -23 | 0% | -7
Nc1ncnc2c1ncn2[C@@H]1O[C@H](CNC(=O)[C@@H]2CCCN2S(=O)(=O)c2ccc(F)cc2)[C@@H](O)[C@H]1O | 0 | 37* | 0% | 16
COCCn1c(SCC(=O)c2ccccc2)nc2cc(C(=O)NC3CCCC3)ccc2c1=O | . | 7 | . | .
CCCN(c1ccc(C(C)C)cc1)S(=O)(=O)c1ccc2c(c1)CCN2C(=O)CC | . | -21 | . | .
O=C(CN1CCN(S(=O)(=O)c2ccc(Br)cc2)CC1)N/N=C/c1ccc(Cl)c([N+](=O)[O-])c1 | -70* | -9 | 0% | -7
Cc1ccc(NC(=O)N2CC3CCCN3c3ccccc32)c(C)c1 (stereo not given) | . | 5 | . | .
CCOC(=O)CN1C(=O)NC2(CCCc3ccccc32)C1=O (stereo not given) | -68* | -15 | 0% | 0
COC(=O)c1c(-c2ccc(Cl)cc2)noc1N1CCN(c2ccc(F)cc2)CC1 | . | 64* | . | .
Brc1cccc(-c2cnn3c(-c4ccccc4)cc(-c4ccccc4)nc23)c1 | . | 3 | . | .
O=C(c1cccc(C(=O)N2CCN(Cc3ccccc3)CC2)c1)N1CCN(Cc2ccccc2)CC1 | -15 | 2 | 0% | -11
CN1CCN(C(=O)c2ccc3c(c2)N(Cc2c(F)cccc2Cl)C(=O)c2ccccc2S3)CC1 | . | -18 | . | .
CN(C)CCCC(C)(O)C(Cc1ccccc1)c1ccccc1 (stereo not given) | -58* | -18 | 0% | 1
CC(C)(C)c1ccc(Cn2c(=O)cnc3ccccc32)cc1 | 0 | -6 | -1% | 9
Cc1ccc(S(=O)(=O)Cn2nnnc2C(C(C)C)N2CCN(C(=O)c3ccco3)CC2)cc1 (stereo not given) | -56* | -3 | . | .
COc1ccc(-c2sc3ccccc3c2C#CCO)cc1 | 18 | 0 | 0% | -40
Cc1cc(Cl)ccc1OCC(=O)OC(C)C(=O)NC(N)=O (stereo not given) | -15 | 46* | 0% | 31
CCOc1ccccc1CNc1nc2nc(C)cc(C)n2n1 | . | 6 | . | .
Cc1ccc(C(=O)NCCNc2ncc(C(F)(F)F)cc2Cl)cc1[N+](=O)[O-] | -7 | 4 | 0% | -113*
O=C(NC1CCCCC1)Sc1ccc(Cl)cc1 | -91* | 0 | 0% | 2
COc1ccc(C)cc1NC(=O)CSc1nc(=O)n(Cc2ccco2)c2c1CCC2 | . | -24 | . | .
Cc1oc2cc3oc(=O)c(CCC(=O)N(C)CC(=O)O)c(C)c3cc2c1C | -67* | 3 | -1% | 4
COc1cc2c(cc1NC(=O)C(C)N1CCN(S(=O)(=O)c3ccc(C)c(C)c3)CC1)oc1ccccc12 (stereo not given) | -21 | 31* | -2% | 7
CC(=O)c1cccc(CN2CCN(Cc3ccc(C)cc3)C(CCO)C2)c1 (stereo not given) | -74* | -22 | -1% | -5
SMILES | DRD3 antagonist | D3 ag | B2AR arrestin | TSHR antagonist
COc1ccc([C@H]2CC(=O)C=C(c3ccc(-c4ccccc4)cc3)C2)cc1OC | 0 | -1 | 0% | 49
Cc1ccnc(NC(=O)c2ccccc2NC(=O)c2ccccc2)c1 | 10 | 13 | 0% | 2
O=C(O)c1cc2cccc(S(=O)(=O)N3CCCCC3)c2cc1O | 9 | 30* | 0% | -4
COc1ccc([C@H]2CC(=O)C=C(c3cc4ccccc4s3)C2)cc1OC | 51 | 32* | -1% | -32
O=C1Nc2c(Cl)cc(Cl)cc2C1=O | -93* | -12 | . | .
O=[N+]([O-])c1ccc(Sc2cccc[n+]2[O-])c2nonc12 | -116* | -60 | 1% | -91*
CCCNC(=O)c1ccc(CN2CCc3ccccc3C2)cc1 | -15 | -30 | -1% | 1
Cc1ccc(SCC(=O)NCc2ccccc2C)cc1 | 1 | -3 | -4% | -122*
CC(=O)Nc1ccc(C(=O)CSc2nnc3cc(C)c4ccccc4n23)cc1 | . | 6 | . | .
CCc1nc2c(OCc3ccccc3C)cccn2c1N(C)C(=O)C(C)C | -78* | -19 | . | .
CSc1ccccc1NC(=O)C1(C)CCN1C(=O)Cc1ccc(Cl)cc1Cl (stereo not given) | 0 | 0 | . | .
O=C(O)[C@@H]1C[C@H](CP(=O)(O)O)CCN1 | . | 7 | . | .
CCn1cc(C(=O)N2CCN(c3ccccc3OC)CC2)c(=O)c2cc(S(=O)(=O)N3CCC(C)CC3)ccc21 | . | 1 | . | .
N/C(=N\OC(=O)CC1CCCCC1)c1cccnc1 | -151* | -1 | 0% | -4
Cc1cccc(C)c1OCc1cn(CC(=O)c2ccc(O)cc2)nn1 | -61* | -13 | . | .
CCOC(=O)c1ccc(NC(=O)c2sc3ccccc3c2Cl)cc1 | . | 6 | . | .
COc1cc(/C=C2\CC/C(=C\c3cc(OC)c(OC)c(OC)c3)C2=O)cc(OC)c1OC | -4 | -8 | 0% | -31
Cc1ccccc1CSc1nc2cccnc2n1Cc1ccc(C(=O)NC2CC2)cc1 | . | 8 | . | .
Cc1ccc(NC(=O)C2CCN(C(=O)c3ccco3)CC2)cc1 | 5 | 3 | -1% | -4
Cc1nc(C(=O)NNC(=O)c2ccccc2)c(C(F)(F)F)o1 | 0 | 4 | -1% | -3
O=C(NCCCCc1ccccc1)c1nn(-c2ccccc2)nc1CO | . | 4 | . | .
COc1ccc(S(=O)(=O)NCc2ccccn2)cc1OC | -6 | 1 | 0% | -5
Cc1cc(S(=O)(=O)Nc2ccc(-c3ccc(N4CCCCC4)nn3)cc2)c(C)cc1Cl | . | 21 | . | .
COC(=O)C1=C(C)NC(C)=C(C(=O)OCCN(C)Cc2ccccc2)C1c1cccc([N+](=O)[O-])c1 (stereo not given) | -51* | -73 | 0% | -19
CCCOc1ccc(Oc2nc(NCC(C)C)nc(N(C)C)n2)nn1 | . | -3 | . | .
SMILES | DRD3 antagonist | D3 ag | B2AR arrestin | TSHR antagonist
CCCCc1cc(=O)oc2cc(C)c(CN3CCCC3)c(O)c12 | 16 | 30* | -1% | 3
CCOC(=O)c1cc(-c2ccc(C)cc2)n(CC(=O)NC2CCCCCC2)c1C | . | 3 | . | .
CCCNC(=O)c1cc2c(c(-c3cccc(-c4ccccc4F)c3)n1)[C@@H](CCO)N(C(=O)CC1CC1)C2 | 0 | -12 | . | .
COc1ccc(Nc2c(-c3ccc(F)cc3)nc3nc(C)cc(C)n23)cc1 | -28 | 0 | . | .
Cc1nn(C)c2c1c(-c1ccccc1)cc(=O)n2Cc1ccccc1Cl | . | 6 | . | .
CCCc1ccc(-c2cc(C(=O)N3CCN(c4ccccn4)CC3)c3ccccc3n2)cc1 | 39 | 44* | -1% | -18
O=C(CSc1n[nH]c(=O)n1C1CC1)c1ccc(F)cc1 | -60* | -21 | 0% | -10
Cc1cccc2cc(COC(=O)c3ccccc3)c(=O)[nH]c12 | -51* | -10 | 0% | 1
CCCCN(CC)CCCNC(=O)c1cc2cc3ccc(C)cc3nc2o1 | -10 | -7 | 0% | -4
